Structures can show the parent of a compound that is named as a salt.
System: Vero E6 infected with SARS-CoV-2
Assay: inhibition of SARS-CoV-2 cytopathic effect; higher = more antiviral protection, active = above 15
Settings: 48 h

Measured: inhibition of SARS-CoV-2 cytopathic effect

C/C(=N\c1ccccc1N)c1c(C)cc(=O)n(O)c1O
inactive: 1 nM -2.19% | 8.33 nM -2.18% | 100 nM -1.91% | 833.33 nM 3.65% | 10000 nM 1.35%

Cc1ccc(/C=C2/C(=O)C3(C)CCC2C3(C)C)cc1 (stereo not given) [3-(4-methylbenzylidene)camphor]
inactive: 1 nM 0.22% | 8.33 nM 0.95% | 100 nM 2.26% | 833.33 nM 0.01% | 10000 nM 0.05%

CCCCCCNC(=O)n1cc(F)c(=O)[nH]c1=O [Carmofur]
inactive: 1 nM -1.95% | 8.33 nM 0.48% | 100 nM 2.25% | 833.33 nM 1.65% | 10000 nM -0.73%

COc1cc2ncnc(Nc3ccc(F)c(Cl)c3)c2cc1OCCCN1CCOCC1 [gefitinib]
inactive: 1 nM -1.32% | 8.33 nM -0.45% | 100 nM -4.25% | 833.33 nM -11.2% | 10000 nM -22.2%

O=C(O)Cn1c2c(c3cc(F)ccc31)CN(C(=O)c1cccc3ccccc13)CC2 [setipiprant]
inactive: 1 nM -1.54% | 8.33 nM -1.86% | 100 nM -0.37% | 833.33 nM -0.82% | 10000 nM -0.76%

CN1C[C@@H]2CN(c3ccc(-c4ccccc4)nn3)C[C@@H]2C1
inactive: 1 nM 1.02% | 8.33 nM -1.9% | 100 nM 0.67% | 833.33 nM 0.54% | 10000 nM -3.37%

NC(=O)C[C@H](N)C(=O)O [L-asparagine]
inactive: 1 nM -2.05% | 8.33 nM -1.93% | 100 nM -3.65% | 833.33 nM -1.45% | 10000 nM -0.9%

CC[C@@H](c1cccc(O)c1)[C@@H](C)CN(C)C [Tapentadol (hydrochloride)]
inactive: 1 nM 2% | 8.33 nM 1.05% | 100 nM 1.07% | 833.33 nM 3.03% | 10000 nM -0.29%

CC[C@H](CO)Nc1nc(NCc2ccccc2)c2ncn(C(C)C)c2n1 [roscovitine]
inactive: 1 nM 1.02% | 8.33 nM 2.46% | 100 nM -0.4% | 833.33 nM -1.46% | 10000 nM -0.57%

CC(C)C[C@H](NC(=O)[C@@H](COC(C)(C)C)NC(=O)[C@H](Cc1ccc(O)cc1)NC(=O)[C@H](CO)NC(=O)[C@H](Cc1c[nH]c2ccccc12)NC(=O)[C@H](Cc1cnc[nH]1)NC(=O)[C@@H]1CCC(=O)N1)C(=O)N[C@@H](CCCNC(=N)N)C(=O)N1CCC[C@H]1C(=O)NNC(N)=O [goserelin-acetate]
inactive: 1 nM 1.97% | 8.33 nM 1.03% | 100 nM 2.63% | 833.33 nM -0.57% | 10000 nM 5.2%

CN1CCC(=C2c3ccccc3CCn3c(C=O)cnc32)CC1 [alcaftadine]
inactive: 1 nM -1.5% | 8.33 nM 0.26% | 100 nM -2.72% | 833.33 nM 0.36% | 10000 nM -2.28%

CCCCCCCC/C=C/C(=O)O [trans-2-undecenoic-acid]
inactive: 1 nM 0.16% | 8.33 nM -0.12% | 100 nM 1.42% | 833.33 nM 1.97% | 10000 nM 1.5%

COC(=O)C1=C(C)N(C)C(C)=C(C(=O)OC)C1c1ccc(C(F)(F)F)cc1
inactive: 1 nM 1.98% | 8.33 nM -2.17% | 100 nM 0.85% | 833.33 nM 2.1% | 10000 nM 8.02%

C[C@]12C/C(=C/O)C(=O)C[C@@H]1CC[C@@H]1[C@@H]2CC[C@@]2(C)[C@H]1CC[C@]2(C)O [Oxymetholone]
inactive: 1 nM 0.88% | 8.33 nM 0.02% | 100 nM 1.73% | 833.33 nM 0.45% | 10000 nM 1.57%

N#Cc1cc2c(OCC(O)CN3CCN(C(c4ccccc4)c4ccccc4)CC3)cccc2[nH]1 (stereo not given)
inactive: 1 nM 0.5% | 8.33 nM -0.23% | 100 nM 0.3% | 833.33 nM 4.21% | 10000 nM -2.26%

Clc1cccc(N2CCNCC2)c1
inactive: 1 nM -1.68% | 8.33 nM -2.45% | 100 nM -0.72% | 833.33 nM -3.2% | 10000 nM -2.99%

CNC(=O)c1c(I)c(NC(C)=O)c(I)c(C(=O)O)c1I [iothalamic-acid-d3]
inactive: 1 nM -5.17% | 8.33 nM -2.14% | 100 nM -1.59% | 833.33 nM 0.31% | 10000 nM -1.65%

COc1cccc(/C=N/N=C/c2cccc(OC)c2)c1
inactive: 1 nM -0.08% | 8.33 nM 2.48% | 100 nM -2.17% | 833.33 nM -0.34% | 10000 nM 0.47%

Source: the supplement of paper PMC13380429
